Assay results published in PubChem BioAssay (Tox21).
Values joined by “and” are separate entries in the source; they are usually repeats but may differ in a detail not shown here. Identical values can stand only once. Records with an inconclusive call do not appear. More than one record can exist for a structure, and the calls need not agree. Active and inactive are the calls of the source. Calls come from the whole dose curve; as a rule, active = well fitted curve in the direction sought with a large enough effect in the repeat runs; inconclusive = weak or mixed curves; inactive = no such curve, though single readings can be large; an effect the other way counts as inactive or inconclusive.

Each compound was assayed against Cytochrome P450 1A2 (Homo sapiens) (UniProt P05177) (assay: Cytochrome P450 Family 1 Subfamily A Member 2 (CYP1A2) small molecule antagonists: luciferase reporter qHTS assay (AID 1671199)). Details: P450-Glo CYP1A2 enzyme, luciferin luminescence, 1 h; series mostly up to 115 µM; activity change, negative = inhibition: at the top concentration.
Procedure, shortened: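 Luminescence readout (relative luminescence units) after luciferin detection reagent, 20 min RT. Preceded by 1 h room-temperature CYP1A2 reaction with NADPH regeneration solution following 10 min compound preincubation with enzyme and proluciferin substrate. Furafylline positive control.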
% is set by controls: 0 for no effect and ±100 for the full control effect; potency is the fitted concentration of half-maximal effect.
Note: nearly all actives have a fitted effect of over 50% in size.

Sequence of Cytochrome P450 1A2 (Homo sapiens) (P05177 whole entry, looked up): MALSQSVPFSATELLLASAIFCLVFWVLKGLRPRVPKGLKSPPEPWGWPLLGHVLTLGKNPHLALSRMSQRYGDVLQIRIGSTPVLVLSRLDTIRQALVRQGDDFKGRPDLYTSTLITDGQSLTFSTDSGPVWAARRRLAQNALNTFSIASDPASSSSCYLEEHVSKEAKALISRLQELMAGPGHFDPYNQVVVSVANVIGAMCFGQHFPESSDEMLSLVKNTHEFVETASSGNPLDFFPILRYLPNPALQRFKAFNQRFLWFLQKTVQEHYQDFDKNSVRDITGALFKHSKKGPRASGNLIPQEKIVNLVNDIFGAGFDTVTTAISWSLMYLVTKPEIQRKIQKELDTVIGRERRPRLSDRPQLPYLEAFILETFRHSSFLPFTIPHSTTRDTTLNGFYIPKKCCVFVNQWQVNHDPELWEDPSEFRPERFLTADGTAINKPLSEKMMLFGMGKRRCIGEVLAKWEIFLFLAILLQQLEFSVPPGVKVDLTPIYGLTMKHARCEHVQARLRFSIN

Compound	activity change, negative = inhibition	Potency
[O-][Br+2]([O-])O	-1.71% [at 53 µM] (inactive)	–
CCOP(=S)(OCC)SCCl	–	25.2 µM (active)
CCC(C)C(C)(COC(N)=O)COC(N)=O (centres undefined)	5.47% [at 53 µM] (inactive)	–
ClC1=C(Cl)C2(Cl)C(CBr)CC1(Cl)C2(Cl)Cl (centres undefined)	12.4% [at 53 µM] (inactive)	–
CCOC1Oc2ccc(OS(C)(=O)=O)cc2C1(C)C (centres undefined)	–	35.3 µM (active)
CC(C)(N)Cc1ccc(Cl)cc1	–	24.5 µM (active)
CCOC(=O)CC(SP(=S)(OC)OC)C(=O)OCC (centres undefined)	–	2.24 µM (active) and 1.62 µM (active)
O=C/C=C/c1ccco1	-16% (inactive)	–
COc1cc(CCN)cc(OC)c1OC	–	38.7 µM (active)
CNC(=O)NC(O)C(Cl)(Cl)Cl (centres undefined)	15.2% [at 53 µM] (inactive)	–
O=C(NC(O)C(Cl)(Cl)Cl)NC(O)C(Cl)(Cl)Cl (centres undefined)	-3.06% [at 53 µM] (inactive)	–
O=C(O)CBr	-17.3% (inactive)	–
CC(C)[C@]12CC(=O)[C@H](C)[C@H]1C2	-4.98% (inactive)	–
CN(C)C(=O)Oc1cc(OC(=O)N(C)C)cc(C(O)CNC(C)(C)C)c1 (centres undefined)	-12.7% [at 53 µM] (inactive)	–
C=C(C)[C@H]1CN[C@H](C(=O)O)[C@H]1CC(=O)O	1.29% [at 53 µM] (inactive)	–
CC(C)(O)C(Cl)(Cl)Cl	-14.5% [at 53 µM] (inactive)	–
Cn1c(CCCC(=O)O)nc2cc(N(CCCl)CCCl)ccc21	-11.3% [at 53 µM] (inactive)	–

Compound	activity change, negative = inhibition	Potency
CCN(CCO)CCn1c(Cc2ccccc2)nc2c1c(=O)n(C)c(=O)n2C	14.8% [at 53 µM] (inactive)	–
CC(C)C(C)(N)C#N (centres undefined)	-10.5% (inactive)	–
O=P(O)(O)CN(CP(=O)(O)O)CP(=O)(O)O	–	inactive
Cc1ccc(Cl)c(O)c1	-17% [at 53 µM] (inactive)	–
C/C=C/CC#N	–	36.4 µM (active)
ClCCCCCCCl	–	35.6 µM (active)
CCCCCCC(=O)CCCCCC/C=C/C[C@@H](O)[C@H](O)[C@@](N)(CO)C(=O)O	-0.0703% [at 23.6 µM] (inactive)	–
O=C1C2CC=CCC2C(=O)N1SC(Cl)(Cl)Cl (centres undefined)	–	31.6 µM (active) and 22.1 µM (active)
N#CN	-21.8% [at 300 µM] (inactive)	–
CN=CNc1ccc(C)cc1C	-16.1% (inactive)	–
C=CCc1cc(OC)c2c(c1)OCO2	–	1.87 µM (active)
CN(C)CCc1c[nH]c2cccc(OP(=O)(O)O)c12	2.05% (inactive)	–
NCCOS(=O)(=O)O	-12.7% (inactive)	–
C[C@H]1CCCC(=O)CCC/C=C/c2cc(O)cc(O)c2C(=O)O1	–	21.6 µM (active) and 13.1 µM (active)
CC(C)NCC(O)c1ccc([N+](=O)[O-])cc1 (centres undefined)	-3.45% [at 53 µM] (inactive)	–
CC(C)(C)NC[C@H](O)c1ccc(O)cc1Cl	12.1% [at 53 µM] (inactive)	–
OP(O)c1ccccc1	-18.7% (inactive)	–

Each compound was assayed against Voltage-gated inwardly rectifying potassium channel KCNH2 (Homo sapiens) (UniProt Q12809) (assay: Human Ether-a-go-go-Related Gene (hERG) channel small molecule antagonists: fluorescence cell-based qHTS assay (AID 1671200;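 for activity change, negative = inhibition: hERG-expressing U2OS cells given a thallium stimulus after FluxOR II dye loading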)). Details: hERG-U2OS cells, FluxOR thallium flux fluorescence; series mostly up to 76.8 µM; activity change, negative = inhibition: at the top concentration.
Procedure, shortened: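 First, 1000 cells per well are seeded and cultured overnight at 37 C. Next, FluxOR II dye is loaded for 1 h at room temperature, protected from light. After 10 more minutes, stimulus is added and fluorescence is read.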

Sequence of Voltage-gated inwardly rectifying potassium channel KCNH2 (Homo sapiens) (Q12809 whole entry, looked up): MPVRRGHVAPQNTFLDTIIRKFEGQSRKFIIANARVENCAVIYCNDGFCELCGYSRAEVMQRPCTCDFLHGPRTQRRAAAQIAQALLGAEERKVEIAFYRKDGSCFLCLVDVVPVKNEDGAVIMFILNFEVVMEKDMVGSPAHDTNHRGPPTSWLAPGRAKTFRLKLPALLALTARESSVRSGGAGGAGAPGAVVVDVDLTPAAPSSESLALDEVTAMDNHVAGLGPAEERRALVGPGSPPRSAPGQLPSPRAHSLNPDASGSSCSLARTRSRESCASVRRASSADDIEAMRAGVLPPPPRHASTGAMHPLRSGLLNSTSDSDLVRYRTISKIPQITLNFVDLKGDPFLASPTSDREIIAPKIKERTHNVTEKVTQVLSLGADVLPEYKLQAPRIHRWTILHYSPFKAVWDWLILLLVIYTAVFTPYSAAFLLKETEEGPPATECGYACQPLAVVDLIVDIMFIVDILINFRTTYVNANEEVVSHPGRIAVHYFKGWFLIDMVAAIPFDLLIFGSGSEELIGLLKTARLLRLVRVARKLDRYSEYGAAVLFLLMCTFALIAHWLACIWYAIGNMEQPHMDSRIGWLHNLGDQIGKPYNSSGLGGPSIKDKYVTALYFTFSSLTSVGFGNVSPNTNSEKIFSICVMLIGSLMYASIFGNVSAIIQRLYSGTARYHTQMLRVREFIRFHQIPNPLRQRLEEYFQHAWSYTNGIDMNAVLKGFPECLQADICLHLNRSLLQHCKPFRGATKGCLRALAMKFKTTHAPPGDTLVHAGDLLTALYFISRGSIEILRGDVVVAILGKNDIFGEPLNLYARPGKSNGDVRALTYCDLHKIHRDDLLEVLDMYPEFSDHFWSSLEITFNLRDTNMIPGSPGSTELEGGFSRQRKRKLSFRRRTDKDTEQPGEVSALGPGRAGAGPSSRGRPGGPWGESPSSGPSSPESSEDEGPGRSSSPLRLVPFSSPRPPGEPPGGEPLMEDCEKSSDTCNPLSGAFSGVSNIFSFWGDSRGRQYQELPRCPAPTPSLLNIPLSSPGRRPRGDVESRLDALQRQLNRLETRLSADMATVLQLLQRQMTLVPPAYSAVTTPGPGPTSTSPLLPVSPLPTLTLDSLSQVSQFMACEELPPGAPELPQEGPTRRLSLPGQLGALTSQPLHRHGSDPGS

Compound	activity change, negative = inhibition	Potency
[O-][Br+2]([O-])O	-4.59% [at 35.3 µM] (inactive)	–
CCOP(=S)(OCC)SCCl	-2.24% (inactive)	–
CCC(C)C(C)(COC(N)=O)COC(N)=O (centres undefined)	2.46% [at 35.3 µM] (inactive)	–
CCOC1Oc2ccc(OS(C)(=O)=O)cc2C1(C)C (centres undefined)	-0.407% (inactive)	–
CC(C)(N)Cc1ccc(Cl)cc1	-0.55% [at 35.3 µM] (inactive)	–
O=C/C=C/c1ccco1	0.621% (inactive)	–
COc1cc(CCN)cc(OC)c1OC	0.823% (inactive)	–
O=C(NC(O)C(Cl)(Cl)Cl)NC(O)C(Cl)(Cl)Cl (centres undefined)	4.02% [at 35.3 µM] (inactive)	–
O=C(O)CBr	4.6% (inactive)	–
CC(C)[C@]12CC(=O)[C@H](C)[C@H]1C2	2.13% (inactive)	–
CN(C)C(=O)Oc1cc(OC(=O)N(C)C)cc(C(O)CNC(C)(C)C)c1 (centres undefined)	-0.115% [at 35.3 µM] (inactive)	–
C=C(C)[C@H]1CN[C@H](C(=O)O)[C@H]1CC(=O)O	3.59% [at 35.3 µM] (inactive)	–
CC(C)(O)C(Cl)(Cl)Cl	4.03% [at 35.3 µM] (inactive)	–
Cn1c(CCCC(=O)O)nc2cc(N(CCCl)CCCl)ccc21	-1.98% [at 35.3 µM] (inactive)	–
CCN(CCO)CCn1c(Cc2ccccc2)nc2c1c(=O)n(C)c(=O)n2C	-0.165% [at 35.3 µM] (inactive)	–
CC(C)C(C)(N)C#N (centres undefined)	2.21% (inactive)	–
O=P(O)(O)CN(CP(=O)(O)O)CP(=O)(O)O	–	inactive
Cc1ccc(Cl)c(O)c1	5.2% [at 35.3 µM] (inactive)	–
ClCCCCCCCl	3.77% (inactive)	–
CCCCCCC(=O)CCCCCC/C=C/C[C@@H](O)[C@H](O)[C@@](N)(CO)C(=O)O	0.803% [at 15.8 µM] (inactive)	–
O=C1C2CC=CCC2C(=O)N1SC(Cl)(Cl)Cl (centres undefined)	–	inactive and 48.2 µM (active)
N#CN	-0.116% [at 200 µM] (inactive)	–
C=CCc1cc(OC)c2c(c1)OCO2	-3.7% (inactive)	–
CN(C)CCc1c[nH]c2cccc(OP(=O)(O)O)c12	5.19% (inactive)	–
NCCOS(=O)(=O)O	1.94% (inactive)	–
C[C@H]1CCCC(=O)CCC/C=C/c2cc(O)cc(O)c2C(=O)O1	-7.78% [at 35.3 µM] (inactive)	–
CC(C)(C)NC[C@H](O)c1ccc(O)cc1Cl	-5.82% [at 35.3 µM] (inactive)	–
OP(O)c1ccccc1	1.04% (inactive)	–

Each compound was assayed against Cytochrome P450 3A4 (Homo sapiens) (UniProt P08684) (assay: Cytochrome P450 Family 3 Subfamily A Member 4 (CYP3A4) small molecule antagonists: luciferase reporter qHTS assay (AID 1671201)). Details: P450-Glo CYP3A4 enzyme, luciferin luminescence, 1 h; series mostly up to 115 µM; activity change, negative = inhibition: at the top concentration.
Procedure, shortened: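 Enzyme and proluciferin substrate are mixed with test chemicals for 10 min, then NADPH regeneration system drives turnover for 1 h at room temperature. A detection reagent halts the reaction; luminescence after 20 min gives relative activity.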

Sequence of Cytochrome P450 3A4 (Homo sapiens) (P08684 whole entry, looked up): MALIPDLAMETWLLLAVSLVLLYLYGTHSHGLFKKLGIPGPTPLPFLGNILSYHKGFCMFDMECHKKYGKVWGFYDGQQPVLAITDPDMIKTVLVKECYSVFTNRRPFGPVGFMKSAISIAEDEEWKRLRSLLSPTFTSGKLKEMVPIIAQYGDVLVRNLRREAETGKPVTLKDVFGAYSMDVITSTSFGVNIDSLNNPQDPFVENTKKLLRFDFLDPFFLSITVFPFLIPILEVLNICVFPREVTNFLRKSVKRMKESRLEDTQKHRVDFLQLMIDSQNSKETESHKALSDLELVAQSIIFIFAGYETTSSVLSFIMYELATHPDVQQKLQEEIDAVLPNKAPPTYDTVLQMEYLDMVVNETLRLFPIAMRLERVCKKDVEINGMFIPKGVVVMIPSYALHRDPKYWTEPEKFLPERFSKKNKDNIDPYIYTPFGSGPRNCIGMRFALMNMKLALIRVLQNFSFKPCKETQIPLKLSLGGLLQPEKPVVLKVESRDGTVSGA

Compound	activity change, negative = inhibition	Potency
[O-][Br+2]([O-])O	14.6% [at 52.9 µM] (inactive)	–
CCOP(=S)(OCC)SCCl	–	11.2 µM (active)
CCC(C)C(C)(COC(N)=O)COC(N)=O (centres undefined)	5.73% [at 52.9 µM] (inactive)	–
CCOC1Oc2ccc(OS(C)(=O)=O)cc2C1(C)C (centres undefined)	2.02% (inactive)	–
CC(C)(N)Cc1ccc(Cl)cc1	13.4% [at 52.9 µM] (inactive)	–
O=C/C=C/c1ccco1	-1.11% (inactive)	–
COc1cc(CCN)cc(OC)c1OC	-22.2% (inactive)	–
CNC(=O)NC(O)C(Cl)(Cl)Cl (centres undefined)	11.4% [at 52.9 µM] (inactive)	–
O=C(NC(O)C(Cl)(Cl)Cl)NC(O)C(Cl)(Cl)Cl (centres undefined)	1.69% [at 52.9 µM] (inactive)	–
O=C(O)CBr	36% (inactive)	–
CC(C)[C@]12CC(=O)[C@H](C)[C@H]1C2	6.15% (inactive)	–
CN(C)C(=O)Oc1cc(OC(=O)N(C)C)cc(C(O)CNC(C)(C)C)c1 (centres undefined)	9.59% [at 52.9 µM] (inactive)	–
C=C(C)[C@H]1CN[C@H](C(=O)O)[C@H]1CC(=O)O	7.34% [at 52.9 µM] (inactive)	–
CC(C)(O)C(Cl)(Cl)Cl	10.6% [at 52.9 µM] (inactive)	–
Cn1c(CCCC(=O)O)nc2cc(N(CCCl)CCCl)ccc21	-3.41% [at 52.9 µM] (inactive)	–
CCN(CCO)CCn1c(Cc2ccccc2)nc2c1c(=O)n(C)c(=O)n2C	2.13% [at 52.9 µM] (inactive)	–

Compound	activity change, negative = inhibition	Potency
CC(C)C(C)(N)C#N (centres undefined)	8.11% (inactive)	–
O=P(O)(O)CN(CP(=O)(O)O)CP(=O)(O)O	–	inactive
Cc1ccc(Cl)c(O)c1	8.28% [at 52.9 µM] (inactive)	–
C/C=C/CC#N	8.09% (inactive)	–
ClCCCCCCCl	3.79% (inactive)	–
CCCCCCC(=O)CCCCCC/C=C/C[C@@H](O)[C@H](O)[C@@](N)(CO)C(=O)O	24.6% [at 23.6 µM] (inactive)	–
O=C1C2CC=CCC2C(=O)N1SC(Cl)(Cl)Cl (centres undefined)	-7.19% (inactive)	–
N#CN	-23% [at 300 µM] (inactive)	–
CN=CNc1ccc(C)cc1C	1.75% (inactive)	–
C=CCc1cc(OC)c2c(c1)OCO2	–	4.69 µM (active)
CN(C)CCc1c[nH]c2cccc(OP(=O)(O)O)c12	2.3% (inactive)	–
NCCOS(=O)(=O)O	3.18% (inactive)	–
C[C@H]1CCCC(=O)CCC/C=C/c2cc(O)cc(O)c2C(=O)O1	–	122 nM (active) and 184 nM (active)
CC(C)NCC(O)c1ccc([N+](=O)[O-])cc1 (centres undefined)	4.57% [at 52.9 µM] (inactive)	–
CC(C)(C)NC[C@H](O)c1ccc(O)cc1Cl	3.19% [at 52.9 µM] (inactive)	–
OP(O)c1ccccc1	7.53% (inactive)	–
